Measured values from PubChem BioAssay (NCI).
The panel holds about 83,000 compounds, 20% with a hit somewhere; the sample as a whole holds those more often.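 Testing used 96-well plates and a 48-hour single-concentration exposure. Example: -40 means 40% of the starting cells died.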 Values without a mark were called inactive. Calls of active or inactive are those of the source. Rule for the calls: active = growth percent below 10; inactive = the rest.

Key:
Assay in all cases: NCI-60 one-dose screen, 48 h (100 = growth as untreated, 0 = no growth, -100 = all killed)
[1] = system: SK-MEL-2 melanoma; conditions: 10 µM unless noted
[2] = system: EKVX NSCLC; conditions: 10 µM unless noted
[3] = system: SN12C renal; conditions: 10 µM unless noted
[4] = system: UO-31 renal; conditions: 10 µM unless noted
[5] = system: TK-10 renal; conditions: 10 µM unless noted
[6] = system: ACHN renal; conditions: 10 µM unless noted
[7] = system: CAKI-1 renal; conditions: 10 µM unless noted
[8] = system: A498 renal; conditions: 10 µM unless noted
[9] = system: CCRF-CEM leukemia; conditions: 10 µM unless noted
[10] = system: MOLT-4 leukemia; conditions: 10 µM unless noted
[11] = system: RPMI-8226 leukemia; conditions: 10 µM unless noted
[12] = system: OVCAR-8 ovarian; conditions: 10 µM unless noted
[13] = system: OVCAR-5 ovarian; conditions: 10 µM unless noted
[14] = system: SK-OV-3 ovarian; conditions: 10 µM unless noted
[15] = system: IGROV1 ovarian; conditions: 10 µM unless noted
[16] = system: OVCAR-3 ovarian; conditions: 10 µM unless noted
[17] = system: HS 578T breast; conditions: 10 µM unless noted
[18] = system: NCI/ADR-RES ovarian; conditions: 10 µM unless noted
[19] = system: SR leukemia; conditions: 10 µM unless noted
[20] = system: OVCAR-4 ovarian; conditions: 10 µM

| Structure (SMILES) | growth [1] | growth [2] | growth [3] | growth [4] | growth [5] | growth [6] | growth [7] | growth [8] | growth [9] | growth [10] | growth [11] | growth [12] | growth [13] | growth [14] | growth [15] | growth [16] | growth [17] | growth [18] | growth [19] | growth [20] |
| --- | --- | --- | --- | --- | --- | --- | --- | --- | --- | --- | --- | --- | --- | --- | --- | --- | --- | --- | --- | --- |
| C=C(C)[C@@H]1CC[C@]2(C(N)=O)CC[C@]3(C)[C@H](CC[C@@H]4[C@@]5(C)C/C(=C/c6cccnc6)[C@H](O)C(C)(C)[C@@H]5CC[C@]43C)[C@@H]12 | -13.2% [100 µM] (active) | 33.8% [100 µM] | 20% [100 µM] | 12.2% [100 µM] | 32.5% [100 µM] | 9.24% [100 µM] (active) | 10.7% [100 µM] | 61.9% [100 µM] | 5.5% [100 µM] (active) | 1.99% [100 µM] (active) | 13.1% [100 µM] | 21.9% [100 µM] | 14.1% [100 µM] | 31.6% [100 µM] | 17.5% [100 µM] | 29.1% [100 µM] | 43.2% [100 µM] | 11.3% [100 µM] |  |  |
| O=S(=O)(NCc1ccccc1)c1ncnc2nc[nH]c12 | 118% | 111% | 108% | 93.8% | 115% | 105% | 104% | 124% | 83.1% |  | 99.2% | 87.2% | 106% | 108% | 119% | 111% |  | 97.4% | 105% |  |
| O=S(=O)(/N=c1/n(-c2ccccc2)nc2n1CCN2C1=NCCN1)c1ccc(-c2ccccc2)cc1 | 115% | 95.9% | 93.6% | 84.4% | 108% | 101% | 92% | 82.9% | 94.7% | 95.1% | 96.8% | 103% | 96.6% | 100% | 95.4% | 101% |  | 104% |  |  |
| C=C(C)[C@@H]1CC[C@]2(C)[C@H](C(=O)C=C3[C@@H]4C[C@](C)(C(=O)N5CCN(C)CC5)CC[C@]4(C)CC[C@]32C)[C@@]1(C)CCC#N | -78.6% [100 µM] (active) | -20.8% [100 µM] (active) | -86.9% [100 µM] (active) | -100% [100 µM] (active) | -87.8% [100 µM] (active) | -93.7% [100 µM] (active) | -96.2% [100 µM] (active) | -73.7% [100 µM] (active) | -34% [100 µM] (active) | -45.9% [100 µM] (active) | -54.5% [100 µM] (active) | -70.9% [100 µM] (active) | -75.9% [100 µM] (active) | -76.1% [100 µM] (active) | -76% [100 µM] (active) | -76.6% [100 µM] (active) | -54.8% [100 µM] (active) | -81.3% [100 µM] (active) |  |  |
| COc1cc(NN=C(c2ccc(O)cc2)c2ccc(O)cc2)c([N+](=O)[O-])cc1[N+](=O)[O-] | -70.2% (active) | 108% | 90.5% | -66.4% (active) | 93.5% | 42.4% | 97% | 125% | 103% |  | 81.5% | -31.7% (active) | 24.1% | 5.8% (active) |  | 60.9% | 93.8% | 8.39% (active) | 50.6% | 88.9% |
| C=C(C)[C@@H]1CC[C@]2(C(=O)NCCCCCCN(CCCN)CCCN)CC[C@]3(C)[C@H](CC[C@@H]4[C@@]5(C)CC[C@H](OCCCN)C(C)(C)[C@@H]5CC[C@]43C)[C@@H]12 | 122% [100 µM] | 141% [100 µM] | 81.9% [100 µM] | 53.4% [100 µM] | 119% [100 µM] | 75.6% [100 µM] | 94.5% [100 µM] | 130% [100 µM] | 11.8% [100 µM] |  | 29.3% [100 µM] | -28.3% [100 µM] (active) | 90.5% [100 µM] | 97.9% [100 µM] | 27.3% [100 µM] | 71.8% [100 µM] | 94.9% [100 µM] | 86.3% [100 µM] | 18.4% [100 µM] |  |
| C=C(C)[C@@H]1CC[C@]2(C(=O)OC)CC[C@]3(C)[C@H](CC[C@@H]4[C@@]5(C)CC/C(=N\OCCC(=NCCC#N)NOCCC#N)C(C)(C)[C@@H]5CC[C@]43C)[C@@H]12 | 36.2% [100 µM] | 53.1% [100 µM] | -71.9% [100 µM] (active) | 19% [100 µM] | 37.9% [100 µM] | 13.9% [100 µM] | 18.5% [100 µM] | -0.384% [100 µM] (active) | 7.42% [100 µM] (active) | -26.8% [100 µM] (active) | 3.28% [100 µM] (active) | 13.2% [100 µM] | 50.6% [100 µM] | 34.6% [100 µM] | 18.8% [100 µM] | -34.5% [100 µM] (active) | 24.3% [100 µM] | 17.1% [100 µM] |  |  |
| O=C(CCNCc1ccccc1)c1ccccc1 | 108% | 104% | 109% | 95.9% | 113% | 107% | 100% | 112% | 116% |  | 105% | 112% | 103% | 109% | 114% | 102% | 110% | 105% | 109% | 119% |
| O=C1CC(c2ccc3c(c2)OCO3)Nc2ccccc21 (stereo not drawn) | 40.1% | 48.1% | 34.4% | 43.9% | 40.1% | 46.9% | 33.9% | -11.2% (active) | 10.8% |  | 15.4% | 22.3% | 54.3% |  | 53.5% | -19.5% (active) |  | 1.78% (active) | 19% | 51.7% |
| CC(C)C1=NOC(=O)C1=Cc1cn(-c2ccco2)nc1-c1ccccc1 | 113% | 99.6% | 87.4% | 71.5% | 110% | 92.3% | 73.8% | 98.6% | 32.9% |  | 6.57% (active) | 80.5% | 114% | 102% |  | 90.6% | 96.1% | 98% | -2.02% (active) | 94.6% |
| COc1ccc(C2NC(=O)C(C#N)c3c2sc2c(F)cccc32)cc1 (stereo not drawn) | 60% | 62.8% | 61.5% | 36.8% | 113% | 43.6% | 40% | 32.2% | 44% |  | 63.2% | 69.8% | 85.6% | 63.2% |  | 0.617% (active) |  | 27.3% | 22.2% | 71.4% |
| C[n+]1cccc(NC(=O)c2ccc3ccc4ccc(C(=O)Nc5ccc[n+](C)c5)nc4c3n2)c1 | 56.9% | 68.1% | -14.8% (active) | 65.4% | 94.2% | 41.8% | 52.3% | 95.3% | 71.1% |  | 61.5% | 62.5% | 79.5% | 8.34% (active) |  | 62.4% | 74.7% | 101% | 75% |  |
| O=C(Nc1cc(-c2cccnc2)nc(NCCCN2CCOCC2)n1)c1cc(Br)cc(C(F)(F)F)c1 | 81.3% | 77.4% | 67.2% | 42% | 65.4% | 75.6% | 61.8% | 53.7% | 42.8% |  | 30.2% | 58.6% | 81.4% | 92.3% | 63.1% | 79.9% | 54% | 56.6% | 4.25% (active) | 62.2% |
| COc1ccc(C2CC(c3ccc4ccccc4c3)=NN2c2nc(O)c(C3=c4cc(OC)ccc4=NC3=O)s2)cc1 (stereo not drawn) | -69.6% (active) | -67.3% (active) | -56% (active) | -77.3% (active) | -71% (active) | -51.2% (active) | -59.6% (active) | -83.2% (active) | 8.68% (active) |  | 1.78% (active) | -34.6% (active) | 0.651% (active) |  | -18.5% (active) | -55.5% (active) | -7.14% (active) | 57% | -30.5% (active) | -45.8% (active) |
| C/C=C/C1OC23CCCCC2C(C#N)(C(=N)O3)C1(C#N)C#N (stereo not drawn) | 107% | 106% | 93.7% | 76.2% | 103% | 94.1% | 81.2% | 118% | 81.2% |  | 98.8% | 93.9% | 103% | 103% | 96.2% | 90.2% | 96.9% | 104% | 49.1% | 95% |
